In all, about 140,000 compounds went through this assay and about 4,300 (3.1%) were called active. Inconclusive results (about 21%) are left out. The full list was thinned out, with actives kept by preference. Values without a mark were called inactive.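 How the source made its calls: active means readout at or below -70, meaning at least 70% loss of cells showing the perinucleolar compartment, a nuclear body marking cancer cells; inconclusive means readout between -30 and a set limit; inactive means the rest.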
Test: High Content Assay for Compounds that inhibit the Assembly of the Perinucleolar Compartment
Conditions: PC3M PTB-GFP, PNC prevalence imaging, 16 h; at 10 µM; hits give low values
Excerpt: High Content Assay for Compounds that inhibit the Assembly of the Perinucleolar Compartment NIH Chemical Genomics Center [NCGC] NIH Molecular Libraries Probe Centers Network [MLPCN] MLPCN Grant: MH082371-01A2 Assay Submitter (PI): Sui Huang, Northwestern University, Feinberg School of Medicine, Cell and Molecular Biology, Chicago, Illinois. The perinucleolar compartment (PNC) is a non-membrane-bound nuclear subdomain that is associated with but structurally distinct from the nucleolus. The PNC is a heritable trait, in which the number of PNCs per cell in daughter cells often mimics that of their mother cells. The PNC is heterogeneous in shape, is stable through interphase, disassembles during mitosis, and reassembles in early G1. The PNC is concentrated with newly synthesized RNA polymerase III (pol III) RNAs (MRP RNA, RNAse P H1 RNA, hY RNAs[hY1, 2, 5], Alu RNA, and SRP [7SL] RNA) and RNA binding proteins (nucleolin, PTB, CUG-BP, KSRP, Raver1, Raver2, and Rod). […] Extensive in vitro studies have shown that the PNC is unique to tumor cells and preferentially forms in tumor cells derived from solid tissues. Examination of cancer cell lines from various origins and malignant capacities has shown that PNC prevalence correlates with the malignancy of tumors and has the potential to be developed as a pan-cancer prognostic marker. […] Although the PNC is associated with a DNA locus and a handful of components have been identified, much remains to be investigated regarding the structure and function of the PNC and its mechanistic link to cancer. We have previously shown that PNC prevalence reduction is a valid strategy to identify compounds that can be used to study the structure and function of the PNC. It is necessary, however, to create a screening platform that is able to test a large number of compounds in an automated fashion. Here we report the development and robustness of an automated whole-cell phenotypic image-based screening assay that is capable of identifying such compounds.
PNC High Content Imaging Assay Procedure: 1. Cells at a density of 75-90% confluency in T175 flasks were harvested using 7 ml TrypLE Express cell dissociation reagent. After dissociation (5 minutes room temperature incubation) 10 ml of complete media was added to the TrypLE/cell suspension. The liquid was transferred to a 50 ml Conical tube and cells were pelleted at 1000 RPM for 5 min. Supernatant was removed and cells were resuspended to a final density of 150-200 cells/ul in complete media. 2. Cells were plated in 5 ul volume (750-1000 cells/well) into 1536 well Black uclear Aurora Low Base plates and allowed to recover and adhere at 37 C in a humidified 5% CO2 incubator for 4 hours. 3. After 4 hour incubation, compound libraries (23 nl of […] in columns 5-48) were transferred to the plates in duplicate using a 1536 well pintool. Camptothecin positive control (59 uM final) was added to column 2 and 1:3 dilutions of camptothecin was added to column 3. DMSO negative controls were present in columns 1 and 4. 4. After a 16 hour incubation in the 37 C incubator, cells were fixed by the addition of 4 ul of 6% EM grade paraformaldehyde (containing 0.1% triton X 100) directly to the cells. The plates were incubated at room temperature for 20 minutes. The liquid was removed using a 32 channel Kalypsys aspirator and the fixed cells were washed twice with 5 ul PBS followed by a final addition of 5 ul PBS containing 1 ug/ml Hoechst 33342. 5. Fixed plates were sealed and sotred at 4C until imaged. 6. Plates were imaged on an InCell 1000 automated microscope using a 20 x objective, a standard FITC filter set, no camera binning, and an exposure time of ~100-150 msec/well. 7. Data analysis. PNC prevalence was determined using the Multitarget analysis module from InCell Workstation software (V3.5 ) and analysis was run on a quad core workstation using the Incell Developer Toolbox (V1.7). […]

Structure (SMILES)	activity change (PNC), negative = inhibition
Cc1ccc(-n2c(-c3ccc([N+](=O)[O-])cc3)nc3ccccc3c2=O)cc1	-17%
CN1CCN(c2cc(N3CCNCC3)ccc2[N+](=O)[O-])CC1	12.6%
CN(C)C(=O)Oc1cc(=O)n2c3c(cccc13)CCC2	23.5%
CCOC(=O)C(O)(c1ccc(N=Cc2ccccc2O)c(C)c1)C(F)(F)F (stereo not given)	-11.8%
Cc1ccnc(-n2c(C)cc(/C=C3\C(=O)NC(=S)N(C)C3=O)c2C)c1	-11.7%
Cc1ccc2c(c1)C1CN(C)CCC1N2C(=O)Cn1nnc(-c2ccccc2F)n1 (stereo not given)	-101% (active)
CC(=NCc1ccc2c(c1)OCO2)c1c(O)[nH]c(=O)[nH]c1=O	-17.3%
OC(CNC1CCCCC1)c1ccccc1 (stereo not given)	38.6%
Cc1cccc(OP(=O)(Oc2cccc(C)c2)OC(c2ccccc2)C(F)(F)F)c1 (stereo not given)	-3.33%
CCCCCn1c(=O)c(C(=O)NCc2ccccn2)c(O)c2ccccc21	-112% (active)
Cc1ccc(Cn2c(C)c3cnn(CC(=O)N4CCC5(CC4)OCCO5)c(=O)c3c2C)cc1	-100% (active)
CN(C)CC1CCCCC1OC(=O)c1ccc(Cl)c(Cl)c1 (stereo not given)	-10.5%
O=C1NC(=O)C(CCc2ccccn2)(Cc2cccc(Cl)c2Cl)C(=O)N1c1ccc(Br)cc1 (stereo not given)	-14.3%
CC1=C(C(=O)Nc2ccccc2)SCCO1	-98% (active)
CC(C)N(CC#CCC1(O)c2ccccc2-c2ccccc21)C(C)C	48.8%
CC(C(=O)Nc1ccc(Cl)cc1Cl)N1CC=C(c2ccccc2)CC1 (stereo not given)	38%
O=C1NC(=O)N(c2ccc(F)cc2)C(=O)/C1=C/c1ccc2c(c1)CCCN2Cc1ccccc1	-20.7%
CCCCCn1c(=O)c(C(=O)Nc2c(C)n(C)n(-c3ccccc3)c2=O)c(O)c2ccccc21	-20.3%
Cc1ccc(-n2c(C)cc(/C=C3\C(=O)NC(=O)N(C)C3=O)c2C)cc1C	23.8%
COc1ccc(-c2nc(CS(=O)CC(=O)N3CCC4(CC3)OCCO4)c(C)o2)cc1 (stereo not given)	-14.2%
c1cc2c(cc1CCNC1CCCCCC1)OCO2	-119% (active)
C=CCn1c(O)c(/C=N/N2CCOCC2)c(=O)[nH]c1=S	60.9%
O=C1N=c2ccccc2=C/C1=C\c1c(O)[nH]c(=S)[nH]c1=O	-19.2%
O=C(CCCn1c(=O)[nH]c2cc(Cl)ccc2c1=O)N1CCC2(CC1)OCCO2	44%
CNC(=S)N/N=C1\C2CN3CCN(C2)CC1(c1ccccc1)C3	-18.5%
